What all share (test): qHTS profiling for inhibitors of Plasmodium falciparum proliferation (AID 504749); note: nearly all actives have a fitted effect of over 60% in size
Holding throughout (conditions): P. falciparum in erythrocytes, SYBR Green DNA, 72 h; series mostly up to 28.7 µM

One assay relates to CP238. In short, it runs like this: (§1)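 SYBR Green fluorescence (ex 485 nm, em 535 nm) reports parasite DNA after 72 h compound exposure of infected red cells at 0.3% parasitemia, 2.5% hematocrit; signal normalized to 0.29 uM artemisinin and vehicle wells.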
The subject of another assay is CP247. In short, it runs like this: as §1
For another assay, the system named is CP250. In short, it runs like this:
as §1

For the next assay, the system named is CP256. In short, it runs like this:
as §1

Another assay concerns CP260. In short, it runs like this: as §1
For the next assay, the system named is CP262. In short, it runs like this: as §1
The next assay has as its system CP265. An outline of the steps: as §1
The test system of a further assay is CP266. In short, it runs like this:
as §1

The subject of another assay is CP286. An outline of the steps: as §1
The next assay concerns CP297. In short, it runs like this:
as §1

Another assay concerns CP305. In short, it runs like this:
as §1

A further assay deals with CP315. An outline of the steps: as §1
A further assay deals with CP325. In short, it runs like this: as §1
In a further assay the test system is CP329. In short, it runs like this: as §1
The subject of the next assay is CP335. In short, it runs like this:
as §1

A further assay deals with DFO2036. In short, it runs like this:
as §1

For another assay, the system named is CP269. An outline of the steps: as §1
In the next assay the test system is CP252. In short, it runs like this: as §1
In another assay the test system is CP291. An outline of the steps: as §1
Another assay deals with CP268. In short, it runs like this: as §1

Results filed as inconclusive are left out. Active and inactive are the calls of the source. Calls come from the whole dose curve; as a rule, active = well fitted inhibition curve with a large enough effect; inconclusive = small, poorly fitted or top-dose-only effect; inactive = flat fitted curve, though single readings scatter.

For ten compounds, Potency results are on record in PubChem BioAssay (NCATS).
Potency is the fitted concentration of half-maximal effect.

For `CCOc1nc2cccc(C(=O)O)c2n1Cc1ccc(-c2ccccc2-c2nn[nH]n2)cc1`, the Potency result in the assay with CP238, in the assay on CP247, in the assay on CP250, with CP256, in the assay on CP260 and in the assay on CP262 was “inactive” in each case. Also, the Potency entry in the assay on CP265, with CP266, in the assay on CP286, in the assay on CP297, with CP305 and in the assay with CP315 was “inactive” each time. For the same compound, the Potency entry in the assay with CP325, with CP329, in the assay on CP335 and with DFO2036 was “inactive” throughout.

With `CC(C)(C)C(=O)C(Oc1ccc(Cl)cc1)n1ccnc1` (stereo not drawn), the Potency entry in the assay with CP256, with CP262, with CP266 and in the assay on CP329 was “inactive” each time. Moreover, the Potency is 16.9 µM (active) with CP297 and 12.6 µM (active) in the assay on DFO2036.

Take `COCCOC(=O)C1=C(C)NC(C)=C(C(=O)OC/C=C/c2ccccc2)C1c1cccc([N+](=O)[O-])c1` (stereo not drawn): the Potency entry in the assay with CP266 was “inactive”. Also, the Potency in the assay on CP335 is 9.53 µM (active).

As to `CCN(CC)CCNC(C(=O)OCCC(C)C)c1ccccc1` (stereo not drawn), the Potency entry with CP247, with CP250, with CP262, in the assay on CP266 and with CP315 was “inactive” throughout. In addition, in the assay on CP265, the Potency was 8.91 µM (active).

For the compound `CSc1ccc2c(c1)C(N1CCN(C)CC1)Cc1ccccc1S2` (stereo not drawn), the Potency result in the assay on CP250, with CP256, in the assay with CP262, with CP265, in the assay on CP266 and in the assay on CP315 was “inactive” throughout. The Potency in the assay with CP260 was 10 µM (active).

For `CSc1ccc2c(c1)N(CCC1CCCCN1C)c1ccccc1S2` (stereo not drawn), the Potency in the assay on CP260 was 7.94 µM (active); with CP269, 10.7 µM (active); in the assay on CP286 it was 11.2 µM (active). Besides, the Potency entry in the assay on CP266 is “inactive”.

Consider `CN1CCCCC1CCN1c2ccccc2Sc2ccc(S(C)=O)cc21` (stereo not drawn), for which the Potency result in the assay with CP247, in the assay on CP252, in the assay with CP262, in the assay on CP266, in the assay on CP297 and in the assay with CP315 was “inactive” each time. Further, the Potency result in the assay on CP325, in the assay with CP329 and in the assay with DFO2036 was “inactive” each time.

For the compound `CN1CCN(C2Cc3ccccc3Sc3ccc(Cl)cc32)CC1` (stereo not drawn), the Potency result with CP238, in the assay with CP247, in the assay on CP250, in the assay on CP252, in the assay with CP256 and in the assay with CP262 was “inactive” throughout. For the same compound, the Potency entry in the assay with CP265, in the assay on CP266, in the assay on CP269, in the assay with CP291, in the assay with CP305 and in the assay on CP315 was “inactive” in each case. For the same compound, the Potency result in the assay on CP325, in the assay with CP329 and in the assay with DFO2036 was “inactive” in each case.

With `OCc1cc(C(O)CNCCCCCCOCCCCc2ccccc2)ccc1O` (stereo not drawn), the Potency entry in the assay on CP238, in the assay on CP247, with CP250, in the assay with CP252, with CP265 and with CP266 was “inactive” each time. For the same compound, the Potency result with CP268, in the assay with CP269, in the assay with CP291, in the assay with CP297, with CP305 and in the assay on CP315 was “inactive” each time. For the same compound, the Potency result with CP325, in the assay on CP329 and in the assay with DFO2036 was “inactive” throughout.

For the compound `CN1CCC[C@@H]1Cc1c[nH]c2ccc(CCS(=O)(=O)c3ccccc3)cc12`, the Potency entry in the assay with CP252, in the assay with CP262, in the assay with CP266, in the assay on CP269, in the assay on CP305 and in the assay with CP315 was “inactive” throughout. The Potency entry in the assay with CP329 and in the assay on DFO2036 was “inactive” throughout.
